# Out of some 2,400 compounds screened, about 1,400 (58%) were called active. The set was probably picked from earlier hits. The list shows a part of the results. Values without a mark were called inactive.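 How the source made its calls: active means inhibition of 30% or more at any tested dose; inconclusive means primary hits over the limit that were never retested; inactive means the rest.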
# Assay: ADP Hunter readout inhibition without MgcRacGAP – biochemical, coupled enzyme counter-screen, artefact control for MgcRacGAP inhibitor project, dose response (AID 624351);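 further: signal is the ADP detection kit reading of free GDP without any GAP enzyme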
# Conditions: fluorescence, no MgcRacGAP; series mostly up to 80 µM
row,SMILES,IC50
1,CN(C)C(=S)N=c1ssc(=S)n1Cc1ccco1,inactive
2,COc1cc(OC)c2cc[nH]c2c1,80.5 µM (active)
3,Clc1ccccc1-c1nc(/C=N/N2CCOCC2)c2ccccn12,44 µM (active)
4,CC(C(=O)N1CCCc2ccccc21)N1CCN(c2ccccn2)CC1 (stereo unspecified),inactive
5,Cc1cc(/C=C(\C#N)C(=O)N2CCCCC2)cc(C)c1O,56.9 µM (active)
6,CCOCCCNC(=S)N1CCN(Cc2ccc3c(c2)OCO3)CC1,inactive
7,O=C(Nc1cc(Br)c(O)c(Br)c1)c1cccc(NC(=O)c2ccco2)c1,81.3 µM (active)
8,Oc1cccc2c(NC(=S)Nc3ccc(OC(F)F)cc3)cccc12,83.5 µM (active)
9,COCC(C)NCc1ccc(OC)c(Br)c1 (stereo unspecified),inactive
10,CCC(CC)NCc1ccc2c(c1)c1ccccc1n2CC,inactive
11,COc1cc(/C=C2\SC(=S)N(Nc3ccccc3)C2=O)ccc1O,75.4 µM (active)
12,COC1=C/C(=C/c2c(N)n3cc(C)sc3nc2=O)C=CC1=O,82 µM (active)
13,O=C(Oc1ccc(N(C(=O)c2ccncc2)S(=O)(=O)c2cccs2)cc1)c1ccncc1,inactive
14,O=C(O)C1CSC(c2ccco2)N1 (stereo unspecified),inactive
15,CN(C)C(=S)N=c1ssc(=S)n1Cc1ccccc1,inactive
16,CC1(C)OC(=O)C(=NNc2ccc(O)cc2)C(=O)O1,23.5 µM (active)
17,COc1cc(/C=N/NC(=O)c2ccoc2C)ccc1O,32.2 µM (active)
18,CCOc1cc(/C=N/NC(=O)C(C)Sc2ccccn2)ccc1O (stereo unspecified),44.5 µM (active)
19,Cc1ccccc1CN(C)CCc1ccccn1,inactive
20,COc1ccc(Oc2c(-c3ccc(O)cc3O)n[nH]c2C)cc1,49.1 µM (active)
21,COc1cc(/C=N/NC(=O)CNc2n[nH]c(=O)[nH]c2=O)ccc1O,39.7 µM (active)
22,Cc1cc(O)c(C)c(O)c1/C=N/NC(=O)c1cccnc1,77.5 µM (active)
23,COc1cc(/C=N/NC(=O)CN(Cc2ccco2)S(=O)(=O)c2ccccc2)ccc1O,49.9 µM (active)
24,COc1ccc(N2C(S)=C(C#N)C(=O)NC2c2ccco2)cc1 (stereo unspecified),inactive
25,CC(C)C1N=C2c3ccccc3N=C(SCC(=O)c3ccc(O)c(O)c3)N2C1=O (stereo unspecified),34.7 µM (active)
26,CN(C)S(=O)(=O)c1cccc(NC(=O)CNCC2CCCCC2)c1,inactive

row,SMILES,IC50
1,COCCCNC(=S)N1CCN(Cc2ccc3c(c2)OCO3)CC1,inactive
2,COc1cc(/C=N/NC(=O)c2nc(C)cc(C)n2)ccc1O,37.3 µM (active)
3,O=C(O)c1ccc2c(c1)C(=O)/C(=C\c1ccco1)C2=O,inactive
4,CCOc1cc(/C=N/NC(=O)CN2CCCCC2)ccc1O,55.5 µM (active)
5,O=C(Nc1ccc(Nc2ccccc2)cc1)C1CC1,55.9 µM (active)
6,Nc1ccc2[nH]c(=S)[nH]c2c1,21 µM (active)
7,CCOC(=O)/C(C#N)=C1/C(=O)N(Cc2ccccc2)c2ccccc21,inactive
8,COc1cccc(OC)c1C(=O)N1CCN(Cc2ccc3c(c2)OCO3)CC1,inactive
9,CN(C)S(=O)(=O)c1cc(NC(=O)CNCCN2CCOCC2)ccc1Cl,inactive
10,CCN1CCN(CCCCOc2ccccc2F)CC1,inactive
11,Cc1sc2nc(CN3CCOCC3)nc(N3CCOCC3)c2c1C,inactive
12,Cc1nonc1C(=O)N/N=C/c1ccc(O)cc1O,72 µM (active)
13,CC(C)c1ccc(/C=N/N2CCCCC2)cc1,inactive
14,CCN1CCN(CCCOc2ccccc2-c2ccccc2)CC1,inactive
15,N#C/C(=C/c1ccc(N2CCOCC2)o1)c1nc2ccccc2[nH]1,38.6 µM (active)
16,CCN(CC)CCCNc1nc2ccccc2c2[nH]c3ccc(OC)cc3c12,inactive
17,CC(CCN1CCN(CCO)CC1)c1ccccc1 (stereo unspecified),inactive
18,O=C1C2C3C=CC(CC3)C2C(=O)N1/N=C/c1ccc(O)c(O)c1 (stereo unspecified),64.1 µM (active)
19,CC(NCc1cccc(S(=O)(=O)N(C)C)c1)c1ccc(F)cc1 (stereo unspecified),inactive
20,CN(C)c1ccc2c(c1)C(=NO)c1ccccc1-2,42.8 µM (active)
21,Cc1ccc(S(=O)(=O)N2CCOCC2)cc1NC(=O)CNCc1cccnc1,inactive
22,COc1ccc(OC)c(CN2CCN(Cc3ccc(OC)c(OC)c3OC)CC2)c1,inactive
23,Cc1cc(C)c2c(=N)c3ccccc3n(CCCCCCCCn3c4ccccc4c(=N)c4c(C)cc(C)nc43)c2n1,inactive
24,O=S(=O)(Nc1ccccc1F)c1cccc(NC(=S)NCCN2CCOCC2)c1,inactive
25,O=C(N/C(=C\c1ccc(O)cc1)C(=O)N1CCCCC1)c1ccccc1,54.1 µM (active)

# Source: PubChem BioAssay AID624351 (Southern Research Specialized Biocontainment Screening …, 2012)
